The results in this text go back to PubChem BioAssay (NCI).

Common to all, as to assay: NCI-60 one-dose screen, 48 h (100 = growth as untreated, 0 = no growth, -100 = all killed)
What all share (details): 10 µM unless noted

Assay [1] deals with NCI-H23 lung.
For assay [2], the system named is NCI-H226 lung.
The subject of assay [3] is NCI-H322M lung.
Assay [4] deals with HOP-62 NSCLC.
Assay [5] deals with NCI-H460 lung.
The subject of assay [6] is HOP-92 NSCLC.
The test system of assay [7] is NCI-H522 lung.
The test system of assay [8] is A549/ATCC NSCLC.
The subject of assay [9] is 786-0 renal.
Assay [10] has as its system COLO 205 colon.
Assay [11] concerns DU-145 prostate.
The test system of assay [12] is K-562 leukemia.
Assay [13] concerns MALME-3M melanoma.
Assay [14] deals with MDA-MB-231 breast.
For assay [15], the system named is RXF 393 renal.
Assay [16] concerns SF-268 CNS.
Assay [17] concerns SF-295 CNS.
Assay [18] concerns SF-539 CNS.
Assay [19] has as its system UACC-257 melanoma.
Assay [20] deals with M14 melanoma.

Compounds without any hit were thinned out: in the full panel of roughly 83,000, 20% have a hit.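 Compound tested at a single concentration for 48 hours in 96-well plates; a percent growth value below 10 was scored as active.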 A number with no mark means an inactive call. Calls of active or inactive are those of the source.

Regarding `CC#CC(=O)N1CCC[C@H]1c1nc(-c2ccc(C(=O)Nc3ccccn3)cc2)c2c(N)nccn12`, the growth is 96.4% in assay [1]; 80.2% in assay [2]; 76.6% in [3]; 68.9% in assay [4]; 90.4% in assay [5]; 76.9% in assay [6]. The growth in assay [7] is 37.1%; in [8] it was 48.6%; in assay [9] it was 92.3%; in [10], 81.6%; in assay [11], 89.1%; in assay [12], 77.2%. Besides, the growth is 99% in assay [13]; 90.3% in assay [14]; 93.3% in assay [15]; 79.5% in assay [16]; 89.9% in assay [17]; 95.4% in assay [18]. Moreover, the growth in assay [19] is 57.7%; in [20], 83.1%.
In the case of `C[C@@H](NC(=O)c1ncnc(N)c1Cl)c1ncc(C(=O)Nc2cc(C(F)(F)F)c(Cl)cn2)s1`, the growth in assay [1] is 59.8%; in [2], 78.6%; in assay [3] it was 80.9%; in [4], 63.1%; in assay [5], 71.6%; in assay [6] it was 64.1%. Also, the growth is 46% in assay [7]; 53.2% in assay [8]; 110% in [9]; 13.2% in assay [10]; 94.9% in assay [11]; 11.5% in [12]. In addition, the growth is 3.24% (active) in [13]; 39% in assay [14]; 106% in [15]; 93% in assay [16]; 90.2% in [17]; 86.4% in [18]. In addition, the growth in assay [19] is -13.9% (active); in assay [20], 15%.
Take `CN(C)C/C=C/C(=O)Nc1cc2c(Nc3ccc(F)c(Cl)c3)ncnc2cc1O[C@H]1CCOC1`: the growth in assay [1] is -11.7% (active); in assay [2], -7.37% (active); in [3] it was -16.4% (active); in [4] it was -10.8% (active); in [5] it was 4.3% (active); in [6], -11.5% (active). Also, the growth in assay [7] was -55.6% (active); in [8] it was 3.14% (active); in assay [9] it was 8.66% (active); in [10], -65.1% (active); in [11], -7.97% (active); in assay [12], 0.783% (active). Besides, the growth in [13] was -75.1% (active); in assay [14], -13.7% (active); in assay [15], -22% (active); in assay [16], 6.2% (active); in [17], 29.8%; in assay [18], -84.6% (active). Besides, the growth in assay [19] was -70.7% (active); in assay [20] it was -82.8% (active).
For the compound `Cn1cc(-c2[nH]c3cc(NC(=O)[C@H](N)C4CCCCC4)cc4c3c2C=NNC4=O)cn1`, the growth in assay [1] is -12.7% (active); in assay [2], 26.1%; in assay [3], 16.1%; in assay [4], -11.3% (active); in [5], 11.6%; in assay [6], -25.2% (active). For the same compound, the growth in [7] was -66% (active); in assay [8], 14%; in assay [9] it was -18.9% (active); in [10], -78.4% (active); in [11] it was 30.5%; in assay [12] it was -59.6% (active). The growth in assay [13] is -56.2% (active); in assay [14], -67.7% (active); in [15] it was -85.1% (active); in [16], -23.4% (active); in [17], 16.8%; in assay [18], -84.8% (active). For the same compound, the growth in [19] was 21.1%; in [20], -17.6% (active).
On to `COC(=O)[C@H](Cc1ccc(O)cc1)NC(=O)[C@@H](OC)[C@@H]1Cc2cc3cc(OC4CC(OC5CC(O)C(O)C(C)O5)C(O)C(C)O4)c(C)c(O)c3c(O)c2C(=O)[C@H]1OC1CC(OC2CC(OC3CC(C)(O)C(O)C(C)O3)C(O)C(C)O2)C(O)C(C)O1` (stereo not given in full), for which the growth is -38.6% (active) in assay [1]; -17.6% (active) in [2]; 11.1% in assay [3]; 19.3% in assay [4]; 6.99% (active) in [5]; 12.2% in assay [6]. Also, the growth in assay [7] was -19.5% (active); in assay [8], 4.32% (active); in [9], 1.98% (active); in [10] it was -22.8% (active); in assay [11], 15.8%; in assay [12] it was 7.28% (active). For the same compound, the growth is -43% (active) in assay [13]; 19.5% in [14]; -71.5% (active) in assay [15]; 20.7% in assay [16]; 7.09% (active) in assay [17]; -27.1% (active) in assay [18]. Also, the growth in [19] is 2.42% (active); in assay [20], -20.2% (active).
For `C#Cc1cccc(Nc2ncnc3cc(OCCOC)c(OCCOC)cc23)c1`, the growth is 74.9% in [1]; 75.4% in assay [2]; 0.463% (active) in assay [3]; 63% in assay [4]; 55.8% in [5]; 72.8% in [6]. Besides, the growth in assay [7] was -6.57% (active); in assay [8], 41.5%; in assay [9], 57.5%; in assay [10] it was 60.8%; in assay [11] it was 35.8%; in assay [12] it was 51.3%. For the same compound, the growth is 67.6% in [13]; 67% in assay [14]; 46.1% in assay [15]; 62.9% in assay [16]; 84.9% in assay [17]; 81.1% in assay [18]. Besides, the results for the growth in assay [19] and in [20] were 85.7% and 48.5%, respectively.
In the case of `COC(=O)CNC(=O)[C@@H](OC)[C@@H]1Cc2cc3cc(OC4CC(OC5CC(O)C(O)C(C)O5)C(O)C(C)O4)c(C)c(O)c3c(O)c2C(=O)[C@H]1OC1CC(OC2CC(OC3CC(C)(O)C(O)C(C)O3)C(O)C(C)O2)C(O)C(C)O1` (stereo not given in full), the growth in assay [1] is -16.8% (active); in assay [2], -10% (active); in assay [3], 15.7%; in assay [4], 21.6%; in [5], 9.15% (active); in assay [6] it was 9.61% (active). For the same compound, the growth in assay [7] is -19% (active); in [8] it was 7.82% (active); in [9], -2.99% (active); in assay [10], -17.6% (active); in [11] it was 17.2%; in assay [12] it was 10.2%. Further, the growth was -35.3% (active) in [13]; 21.5% in assay [14]; -75.4% (active) in assay [15]; 21.1% in assay [16]; 6.85% (active) in assay [17]; -28.7% (active) in [18]. Besides, the growth in assay [19] was 6.03% (active); in assay [20], -32.1% (active).
